Screening data (PubChem)
Sampled rows, rich in hits. Any-hit rate of the full collection: about 3.9%.
HSF-1 act: increases HSF-1 driven luciferase reporter signal. NIH3T3-HGL HSF-1 luciferase reporter, MG132, 8 h; 100% = twice DMSO control signal. activation, % at 9 µM. 1.7% of 300,000 active;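 active = mean replicate activation of at least 50% with a set share of replicates each reaching 50%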;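 note: 0% = median of the neutral control wells and 100% = twice that signal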
HSF1 inhib: HSF1 inhibition; 0.77% of 300,000 active; NIH3T3-HGL HSE-luciferase, MG132-induced, luminescence 8 h; hits give low values; activity change, negative = inhibition, % at 7.5 µM (by protocol); AID 2098;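 active = more than half of replicate wells show activity change below -50%, luminescence cut by over half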;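 note: luciferase reports HSF-1 transcriptional activity via heat shock element; 0% = median of DMSO wells and -100% = zero luminescence signal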
esBAF inh: SWI/SNF esBAF complex inhibition; 2% of 350,000 active; reporter increase, % at 12.5 µM; mouse ES cells, Bmi1-luciferase knock-in reporter, 24 h; 100% = twice the neutral-well signal; in the data active = activation above about 40%;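 note: 0% = median of the plate's neutral control wells and 100% = double that signal; a rise in the Bmi1 reporter signal indicates esBAF inhibition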
MITF TRPM1 HTS: activators of MITF-driven TRPM1 promoter activity in SK-MEL-5 cells. SK-MEL-5 TRPM1-promoter luciferase, 24 h; % of positive control, neutral wells = 0. activation, % at 12.5 µM. 0.75% of 300,000 active;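 active = mean activation of at least 80% with every replicate also reaching 80%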;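 note: 0% = neutral control wells and 100% = parthenolide positive control wells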
Wnt bcat act: Wnt/beta-catenin pathway activation. Wnt/beta-catenin reporter cell assay, activator, plate reader. activation, % at 9.35 µM. 1.2% of 300,000 active; in the data active = activation above about 30%, passing the limit was not always enough;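 note: 0% = neutral control wells and 100% = positive control wells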
Active calls of the source: *; x = no result shown.

SMILES	HSF-1 act	HSF1 inhib	esBAF inh	MITF TRPM1 HTS	Wnt bcat act
O=C(O)[C@@H]1[C@@H](CO)[C@@H]2Cn3c(cccc3=O)[C@H]1N2C(=O)c1ccccc1	x	x	0	x	x
Cc1nn(Cc2ccccc2)c(Cl)c1C(=O)Nc1ccc(OC(F)(F)F)cc1	24	7	x	2	-6
CCOC(=O)c1ccccc1N	x	x	-8	4	-1
COc1cc2c(cc1/C=C/[N+](=O)[O-])OCO2	263*	190	2	-82	16
CCN(C=C1CC2C3CC=C4CC(O)CCC4(C)C3CCC2(C)C1=O)CC (stereo not drawn)	x	x	1	12	-2
Cc1ccsc1/C=C1\C(=O)NC(=S)N(C)C1=O	-75	-67*	-1	-70	2
COc1cc(/C=C/[N+](=O)[O-])ccc1OC(=O)c1cccnc1	39	23	-4	x	4
C=CCN1C(=O)/C(=C\c2ccc(N3CCOCC3)o2)C(=O)NC1=S	-21	-9	x	-6	-3
CN(C)C(=O)Oc1c(Cl)cc(Cl)c2cccnc12	9	-2	-8	-2	48*
CC=Cc1ccc2n(c1=O)C[C@H]1[C@H](CO)[C@@H](C(=O)N(C)C)N[C@@H]21 (mixture of isomers)	x	x	3	x	x
COc1ccc(CN2CC=C(c3ccc(F)cc3)CC2)cc1Br	-76	-68*	-16	7	2
Cc1ccc2c(c1)C1CN(C)CCC1N2C(=O)Nc1cccc(C(F)(F)F)c1 (stereo not drawn)	-77	-70*	7	-13	-6
CN1C(=O)/C(=C/c2ccc(Cl)s2)C(=O)NC1=S	-5	-1	6	x	-1
CN1C(=O)/C(=C\c2ccc(N3CCCCCC3)cc2)C(=O)NC1=S	2	9	x	x	4
O=Cc1cn(Cc2c(F)cccc2Cl)nc1-c1ccccc1	33	25	-11	21	-4
CN1C(=O)/C(=C/c2ccc(N3CCCCCC3)o2)C(=O)NC1=S	-17	-11	3	x	44*
COC(=O)[C@@H]1[C@@H](CO)[C@@H]2Cn3c(ccc(-c4cccnc4)c3=O)[C@H]1N2S(=O)(=O)c1ccccc1F	x	x	-5	x	x
CCn1nc(-c2ccccc2)nc2c(=O)n(C)c(=O)nc1-2	x	x	0	-99	x
Nc1ccccc1C(=O)OCc1ccc([N+](=O)[O-])cc1	24	5	57*	54	4
COC(=O)[C@H]1[C@H](CO)[C@H]2Cn3c(ccc(-c4ccccc4)c3=O)[C@@H]1N2S(=O)(=O)c1ccccc1C	x	x	1	x	x
Cc1ccc(Cn2nc(C(=O)Nc3ccc(Br)cc3)cc2C)cc1	28	32	59*	38	5
C/C=C/c1ccc([C@H]2[C@@H](CO)N3CCCCN(C(=O)Cc4ccncc4)C[C@@H]23)cc1	x	x	-2	x	x
CC1CCN(C(CC(=O)c2ccccc2)C(=O)c2ccccc2)CC1 (stereo not drawn)	x	x	24	2	51*
Cc1cc(C)nc(-n2c(C)nc3cc(Cl)ccc3c2=O)c1	-83	-78*	9	3	x
COC(=O)[C@H]1[C@H](CO)[C@H]2Cn3c(cccc3=O)[C@@H]1N2CCc1ccccc1	x	x	-1	x	x
SMILES	HSF-1 act	HSF1 inhib	esBAF inh	MITF TRPM1 HTS	Wnt bcat act
CNC(C)Cc1ccccc1 (stereo not drawn)	x	x	5	6	3
CC12CCC3C(CC=C4CC(O)CCC43C)C1C/C(=C\N1CCCC1)C2=O (stereo not drawn)	63*	36	x	x	x
CCCN1[C@@H]2c3ccc(-c4ccc(F)cc4)c(=O)n3C[C@H]1[C@H](CO)[C@H]2C(=O)OC	x	x	-3	x	x
Cc1cccc(-n2c(C)nc3ccccc3c2=O)n1	-15	-5	25	-1	3
COC(=O)[C@@H]1[C@@H](CO)[C@@H]2Cn3c(ccc(-c4ccccc4F)c3=O)[C@H]1N2C(=O)C1CCC1	x	x	0	x	x
CN1C(=O)/C(=C\c2ccc(N3CCCCC3)o2)C(=O)NC1=S	17	-5	21	x	50*
O=C(O)[C@@H]1[C@@H](CO)[C@@H]2Cn3c(ccc(-c4ccncc4)c3=O)[C@H]1N2C(=O)C1CC1	x	x	1	x	x
CN(C(=O)Oc1ccc(Cl)c2cccnc12)c1ccccc1	-8	0	x	5	x
Cc1nc2c(=O)n(C)c(=O)nc-2n(C)n1	-95	-94*	x	-109	x
Cc1cccc(S(=O)(=O)N2[C@@H]3c4ccc(-c5ccccc5)c(=O)n4C[C@H]2[C@H](CO)[C@H]3C(=O)O)c1	x	x	-5	x	x
CCc1ccc(-c2nn(Cc3ccccc3)cc2C=O)cc1	102*	60	67*	69	14
